Only a selection was taken, and hits are over-represented in it overall.
C diff growth: C. difficile growth inhibitors, primary screen, HTS. 86,000 tested, 0.25% active. growth activity, negative = inhibition, % at 16 µg/mL (by protocol). AID 1259249, 2017. Clostridium difficile clinical isolate growth, OD600, 24 h; active compounds read low;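 active = mean growth activity at or below -80% and every replicate also at or below -80%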
Of the large screens only hits and unclear results are named; the others gave an inactive call; ! = a repeat was not active.

CO[C@H]1CN(C)C(=O)c2cc(NC(=O)Nc3ccc(Cl)cc3)ccc2OC[C@@H](C)NC[C@@H]1C	none
C[C@@H]1CN([C@@H](C)CO)C(=O)Cc2cc(NC(=O)CCCN(C)C)ccc2O[C@@H]1CN(C)S(=O)(=O)c1ccc(Cl)cc1	none
O=C(Cn1cc(CN2C(=O)COC[C@H]2c2ccccc2)nn1)Nc1nccs1	none
Cc1ccc(-c2ccc(C3[C@@H]4CN(Cc5cccc(F)c5)C[C@H]3N4)cc2)cc1 (some centres not stated)	C diff growth -94
C[C@@H]1CCCCO[C@H](CN(C)CC2CCCCC2)[C@@H](C)CN([C@H](C)CO)C(=O)c2cc(NC(=O)Nc3ccc(C(F)(F)F)cc3)ccc2O1	none
N#Cc1ccc(-c2ccc3c(c2)[C@H]2[C@H](CCN2C(=O)c2ccc(F)cc2)[C@@H](CO)N3)cc1	none
C[C@@H]1CCCCO[C@@H](CN(C)CC2CC2)[C@H](C)CN([C@H](C)CO)C(=O)c2cc(NC(=O)Nc3ccc(C(F)(F)F)cc3)ccc2O1	none
Fc1ccc(CN2[C@@H]3CNC[C@H]2C3c2ccc(-c3ccccc3)cc2)cc1 (some centres not stated)	none
CN(C)C(=O)c1cccc(-c2ccc(C3[C@@H]4CN(Cc5ccccc5F)C[C@H]3N4)cc2)c1 (some centres not stated)	none
Cc1noc(C)c1NC(=O)Nc1ccc2c(c1)CC(=O)N([C@H](C)CO)C[C@@H](C)[C@H](CN(C)S(=O)(=O)c1c(C)noc1C)O2	none
COc1ccc(-c2ccc(C3[C@H]4CNC[C@@H]3N4C(=O)Nc3ccc(F)cc3)cc2)cc1 (some centres not stated)	none
N#Cc1ccc(-c2ccc([C@@H]3[C@@H]4CN(C(=O)Nc5ccc6c(c5)OCO6)C[C@H]3N4)cc2)cc1	none
CCCNC(=O)N1CC2(CN(Cc3ccc(F)cc3)C2)c2c([nH]c3cc(OC)ccc23)[C@H]1CO	none
Cc1ccc(-c2ccc(C3[C@H]4CNC[C@@H]3N4Cc3ccccc3F)cc2)cc1 (some centres not stated)	none
COc1ccccc1CN1C[C@@H]2N[C@H](C1)C2c1ccc(-c2ccccc2)cc1 (some centres not stated)	none
O=C(C[C@@H]1CC[C@H]2[C@@H](COC[C@H](O)CN2C(=O)Nc2ccc(F)cc2)O1)NCC1CC1	none
O=C(C[C@H]1C[C@H]2c3cc(NS(=O)(=O)c4ccccc4)ccc3O[C@H]2[C@H](CO)O1)N1CCCCC1	none
Fc1cccc(CN2C[C@@H]3N[C@H](C2)C3c2ccc(/C=C/c3ccccc3)cc2)c1 (some centres not stated)	C diff growth -100!
C[C@@H]1CCCCO[C@H](CN(C)S(C)(=O)=O)[C@H](C)CN([C@@H](C)CO)C(=O)c2cc(NS(=O)(=O)c3ccc(Cl)cc3)ccc2O1	none
O=C(Nc1ccccc1F)N1CCCCN2[C@H](C1)[C@H](c1ccc(/C=C/c3ccccc3)cc1)[C@@H]2CO	none
C[C@@H]1CCCCO[C@@H](CN(C)S(=O)(=O)c2cn(C)cn2)[C@@H](C)CN([C@@H](C)CO)C(=O)c2cc(NC(=O)CCC(F)(F)F)ccc2O1	none
COc1ccc2c3c(n(C)c2c1)[C@H](CO)N(Cc1ccncc1)CC31CN(C(=O)C2CC2)C1	none
CO[C@H]1CN(C)C(=O)c2cc(NC(=O)Nc3ccc(Cl)c(Cl)c3)ccc2OC[C@@H](C)NC[C@H]1C	C diff growth -97
CCNC(=O)C[C@@H]1CC[C@@H]2[C@@H](COc3ccc(NC(=O)Nc4c(C)noc4C)cc3C(=O)N2C)O1	none
COc1ccc(C(=O)Nc2ccc3c(c2)OC[C@H](C)NC[C@H](C)[C@@H](OC)CN(C)C3=O)cc1	none
C[C@H]1CCCCO[C@H](CN(C)S(=O)(=O)c2cn(C)cn2)[C@@H](C)CN([C@@H](C)CO)C(=O)c2cc(NC(=O)CCCN(C)C)ccc2O1	C diff growth -81
O=C(C[C@@H]1CC[C@@H]2[C@H](COC[C@H](O)CN2C(=O)Nc2ccc(C(F)(F)F)cc2)O1)NCC1CCCCC1	C diff growth -101!
C[C@@H]1CCCCO[C@H](CN(C)CC2CCCCC2)[C@H](C)CN([C@H](C)CO)C(=O)c2cc(NC(=O)Nc3ccc(C(F)(F)F)cc3)ccc2O1	C diff growth -103
CC(=O)N1[C@@H](CO)[C@H](c2ccccc2)C12CN(C(=O)Nc1ccccc1F)C2	none
O=C(C[C@H]1CC[C@H]2[C@@H](COC[C@@H](O)CN2C(=O)Nc2ccc(F)cc2)O1)NCC1CC1	none
CC(=O)N1CC2(C1)[C@H](c1ccccc1)[C@@H](CO)N2C(=O)c1ccncc1	none
c1cc(-c2ccc(C3[C@@H]4CN(Cc5nccs5)C[C@H]3N4)cc2)ccn1 (some centres not stated)	none

Assay outcomes (PubChem BioAssay)
